One may read the AC50 as the concentration at which the activity in the assay is half-maximal.

Unmarked numbers belong to inactive results. For some of these results: Results with a measured potency or affinity are listed apart. The source made the active and inactive calls. The rule behind the calls is not given here.

The values below come from PubChem BioAssay (NCATS).

The conditions of assay [1]: Ebola virus entry assay, green fluorescence channel.
For assay [2] the following is noted: Ebola virus entry assay, blue channel fluorescence.
For assay [3] the following is noted: Ebola virus entry assay, ratio channel.
For assay [4] the following is noted: Ebola virus entry assay, reporter ratio channel; Channel type: primary.
For assay [5] the following is noted: Ebola virus entry assay, blue channel (ratio component).
Throughout, for efficacy: 0% is about no effect.

Turning to `NC(=NCCCCCCN=C(N)/N=C(\N)Nc1ccc(Cl)cc1)/N=C(\N)Nc1ccc(Cl)cc1`, the efficacy in assay [1] was -197%. For the same compound, the AC50 in assay [2] and in assay [4] was 39.8 µM (active) throughout. Also, the result in assay [3] was inactive.

Turning to `C[C@@H]1C[C@H]2[C@@H]3CCC4=CC(=O)C=C[C@]4(C)[C@@]3(Cl)[C@@H](O)C[C@]2(C)[C@@]1(OC(=O)c1ccco1)C(=O)CCl`, the efficacy in assay [1] was 39.8%. For the same compound, the AC50 in assay [2] was 25.1 µM (active); in assay [3] it was 10 µM (active); in assay [4], 10 µM (active).

Take `CN(C)CCCOc1nn(Cc2ccccc2)c2ccccc12`: in assay [1], the efficacy is 54.9%. Besides, the AC50 in assay [2] was 7.94 µM (active); in assay [3] it was 3.55 µM (active); in assay [4], 3.55 µM (active).

In the case of `C[C@H]1O[C@@H](O[C@H]2CC[C@@]3(C)[C@H](CC[C@@H]4[C@@H]3C[C@@H](O)[C@]3(C)[C@@H](C5=CC(=O)OC5)CC[C@]43O)C2)C[C@H](O)[C@@H]1O[C@H]1C[C@H](O)[C@H](O[C@H]2C[C@H](O)[C@H](O[C@@H]3O[C@H](CO)[C@@H](O)[C@H](O)[C@H]3O)[C@@H](C)O2)[C@@H](C)O1`, the efficacy in assay [1] was -58.9%. The AC50 in assay [2] was 1.58 µM (active); in assay [3] it was 0.891 µM (active); in assay [4] it was 0.891 µM (active).

As for `COC(=O)C1=C(C)NC(C)=C(C(=O)OC(C)(C)CN(C)CCC(c2ccccc2)c2ccccc2)C1c1cccc([N+](=O)[O-])c1` (stereo not drawn), the efficacy in assay [1] was 39.5%. In addition, the AC50 in assay [2] is 14.1 µM (active); in assay [3], 12.6 µM (active); in assay [4], 12.6 µM (active).

As to `COc1ccc(-n2nc(CCC(=O)N(C)O)cc2-c2ccc(Cl)cc2)cc1`, the efficacy in assay [1] was 77.8%. Besides, the AC50 in assay [2] was 11.2 µM (active); in assay [3], 10 µM (active); in assay [4] it was 10 µM (active).

For `COc1ccc(-c2cc(C(F)F)nn2-c2ccc(S(N)(=O)=O)cc2)cc1F`, the efficacy in assay [1] was 77%. Moreover, the AC50 in assay [2] was 25.1 µM (active); in assay [3], 14.1 µM (active); in assay [4] it was 14.1 µM (active).

As to `CC(C(O)c1ccc(O)cc1)N1CCC(Cc2ccccc2)CC1` (stereo not drawn), the efficacy in assay [1] was 92.8%. Also, the results for the AC50 in assay [2], in assay [3] and in assay [4] were 17.8 µM (active), 28.2 µM (active) and 28.2 µM (active), respectively.

Turning to `C[C@]1(Cn2ccnn2)[C@H](C(=O)O)N2C(=O)C[C@H]2S1(=O)=O`, the efficacy in assay [1] was -31%. Moreover, the results for the AC50 in assay [2], in assay [3] and in assay [4] were 0.282 µM (active), 0.316 µM (active) and 0.316 µM (active), respectively.

Consider `CN(C)[C@@H]1C(=O)C(C(=O)NCN2CCCC2)=C(O)[C@@]2(O)C(=O)C3=C(O)c4c(O)cccc4[C@@](C)(O)C3C[C@@H]12` (stereo partly drawn), for which the efficacy in assay [1] was 145%. Also, the AC50 in assay [2], in assay [3] and in assay [4] was 11.2 µM (active) throughout.

In the case of `CCCCCCCCCCOCC(O)CN` (stereo not drawn), the efficacy in assay [1] is -191%. For the same compound, the figures for the AC50 in assay [2], in assay [3] and in assay [4] were 4.47 µM (active), 1.78 µM (active) and 1.78 µM (active), respectively.

For the compound `O=C(CCCN1CCC(O)(c2cccc(C(F)(F)F)c2)CC1)c1ccc(F)cc1`, the efficacy in assay [1] is 61.9%. Moreover, the AC50 in assay [2] is 25.1 µM (active); in assay [3], 20 µM (active); in assay [4], 20 µM (active).

For `NCCNc1cccc2ccccc12`, the efficacy in assay [1] is 85.8%. Further, the AC50 in assay [2] was 39.8 µM (active); in assay [3] it was 25.1 µM (active); in assay [4] it was 25.1 µM (active).

In the case of `CSc1ccc2c(c1)C(N1CCN(C)CC1)Cc1ccccc1S2` (stereo not drawn), the efficacy in assay [1] was -190%. Besides, the AC50 in assay [2] was 3.55 µM (active); in assay [3] it was 3.16 µM (active); in assay [4] it was 3.16 µM (active).

On to `COc1ccc2c(c1)c(CC(=O)OCC(=O)O)c(C)n2C(=O)c1ccc(Cl)cc1`, for which the efficacy in assay [1] was 44.7%. Also, the compound was classed as inactive in assay [2], in assay [3] and in assay [4].

Consider `Nc1ccc2cc3ccc(N)cc3nc2c1`, for which, in assay [1], the efficacy was 154%. Moreover, the AC50 in assay [2], in assay [3] and in assay [4] was 39.8 µM (active) throughout.

As for `CC(=O)SC[C@@H](Cc1ccccc1)C(=O)NCC(=O)OCc1ccccc1`, in assay [1], the efficacy is 58%. In addition, the AC50 in assay [2], in assay [3] and in assay [4] was 28.2 µM (active) in each case.

In the case of `C[C@@H](C1=C(CCN(C)C)Cc2ccccc21)c1ccccn1`, in assay [1], the efficacy was 89%. Further, the AC50 was 12.6 µM (active) in assay [2], 10 µM (active) in assay [3] and 10 µM (active) in assay [4].

For `C#C[C@]1(O)CC[C@H]2[C@@H]3[C@H](C)CC4=C(CCC(=O)C4)[C@H]3CC[C@@]21C`, the outcome in assay [5] was inactive.

With `O=C(COc1ccc(Cl)cc1)N1CCN(Cc2ccc3c(c2)OCO3)CC1`, in assay [1], the efficacy is 71.8%. Besides, the outcome in assay [2], in assay [3] and in assay [5] was inactive. For the same compound, the AC50 in assay [4] is 39.8 µM (active).

Turning to `CNC[C@H](O)c1ccc(O)c(O)c1`, the efficacy in assay [1] is 27.1%. In addition, the call in assay [2], in assay [3], in assay [4] and in assay [5] was inactive.

With `CC(=O)[C@@]1(O)CC[C@H]2[C@@H]3C[C@H](C)C4=CC(=O)CC[C@]4(C)[C@H]3CC[C@@]21C`, in assay [1], the efficacy was 52.6%. The compound was called inactive in assay [2], in assay [3], in assay [4] and in assay [5].

On to `C=C1C(=C/C=C2\CCC[C@]3(C)[C@@H]([C@H](C)/C=C/[C@@H](O)C4CC4)CC[C@@H]23)C[C@@H](O)C[C@@H]1O`, for which the efficacy in assay [1] was 59.6%. The call in assay [2], in assay [3] and in assay [5] was inactive. Besides, the AC50 in assay [4] was 39.8 µM (active).

As to `O=Cc1ccccc1C=O`, the efficacy in assay [1] is -22.6%. In addition, the compound was classed as inactive in assay [2], in assay [3], in assay [4] and in assay [5].

With `C[C@]12CCC(=O)C=C1CC[C@@H]1[C@@H]2CC[C@@]2(C)[C@H]1CC[C@]2(O)C(=O)CO`, in assay [1], the efficacy was 55.8%. Also, the compound was called inactive in assay [2], in assay [3], in assay [4] and in assay [5].
